Assay results reported in PubChem BioAssay (NCATS).
Several values for one entry are separate records, joined by “and”; a condition that tells them apart may be missing. Equal values may be shown once. Inconclusive results are not listed. Where a call stands in place of a potency, no number is given. Unmarked numbers belong to inactive results. Activity calls are given as the source filed them. Calls come from the whole dose curve; as a rule, active = well fitted curve in the direction sought with a large enough effect; inconclusive = small, poorly fitted or top-dose-only effect, or another doubt; inactive = no such curve, though single readings can be large; an effect the other way counts as inactive or inconclusive. Peptide text beside a SMILES is read from it. * marks the point of attachment. Cbz = O=C(OCc1ccccc1)*

Tests used:
[1] = Viability qHTS for spleen associated tyrosine kinase inhibitor (SYKi) naive MV4-11 cells (AID 1963823); note: nearly all actives have a fitted effect of over 40% in size
Summary of the method: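 Seeding of 500 SYKi-naive MV4-11 cells per well onto pre-dispensed compounds preceded a 72 hr incubation at 37 C. Luminescent CellTiter-Glo signal, read after 10 min at room temperature, reflected viable cells.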

[2] = Viability qHTS for spleen associated tyrosine kinase inhibitor (SYKi) drug resistant MV4-11 cells (AID 1963824); note: nearly all actives have a fitted effect of over 35% in size
Summary of the method: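 CellTiter-Glo luminescence, read 10 min after reagent addition, reports viability after a 72 hr compound exposure. Cells are an MV4-11 line made resistant to SYK inhibition, seeded at 500 per well onto compound-containing plates.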

[3] = Quantitative highthroughput screen to assess conditional lethalithy of NOMO1 cells grown in RPMI1640 with untreated serum (RPMI+s) (AID 1963876); note: nearly all actives have a fitted effect of over 35% in size
Summary of the method: (§1)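 Each medium arm—HPLM with 10% dialyzed FBS, or RPMI1640 with 5 mM glucose and 10% untreated or dialyzed FBS—was screened against an 11-point, 3-fold compound titration for 48 h at 37 °C, with CellTiter-Glo luminescence as endpoint.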

[4] = Quantitative highthroughput screen to assess conditional lethalithy of NOMO1 cells grown in RPMI1640 with dialyzed fetal bovine serum (RPMI+ds) (AID 1963877); note: nearly all actives have a fitted effect of over 30% in size; for Viability: series mostly up to about 46 µM
Summary of the method: as §1

[5] = Quantitative highthroughput screen to assess conditional lethalithy of NOMO1 cells grown in Human Plasma-Like Medium with dialyzed fetal bovine serum (HPLM+ds) (AID 1963878); note: nearly all actives have a fitted effect of over 35% in size
Summary of the method: as §1

[6] = Quantitative highthroughput screen to assess conditional lethalithy of P12 Ichikawa cells grown in Human Plasma-Like Medium with dialyzed fetal bovine serum (HPLM+ds) (AID 1963879); conditions: Potency: viability; note: nearly all actives have a fitted effect of over 35% in size; for Viability: series mostly up to about 46 µM
Summary of the method: as §1

[7] = Quantitative highthroughput screen to assess conditional lethalithy of P12 Ichikawa cells grown in RPMI1640 with dialyzed fetal bovine serum (RPMI+ds) (AID 1963880); conditions: Potency: P12-Ichikawa viability; note: nearly all actives have a fitted effect of over 35% in size
Summary of the method: as §1

[8] = Quantitative highthroughput screen to assess conditional lethalithy of P12 Ichikawa cells grown in RPMI1640 with untreated serum (RPMI+s) (AID 1963881); conditions: Potency: viability; note: nearly all actives have a fitted effect of over 35% in size; for Viability: series mostly up to about 46 µM
Summary of the method: as §1

[9] = Quantitative highthroughput screen to assess conditional lethalithy of SEM cells grown in Human Plasma-Like Medium with dialyzed fetal bovine serum (HPLM+ds) (AID 1963882); note: nearly all actives have a fitted effect of over 35% in size; for Viability: series mostly up to about 46 µM
Summary of the method: as §1

[10] = Quantitative highthroughput screen to assess conditional lethalithy of SEM cells grown in RPMI1640 with unreated serum (RPMI+s) (AID 1963883); note: nearly all actives have a fitted effect of over 35% in size
Summary of the method: as §1

[11] = Quantitative highthroughput screen to assess conditional lethalithy of SEM cells grown in RPMI1640 with dialyzed fetal bovine serum (RPMI+ds) (AID 1963884); note: nearly all actives have a fitted effect of over 35% in size; for Viability: series mostly up to about 46 µM
Summary of the method: as §1

[12] = Cellular viability qHTS for adrenocortical cancer (ACC) cell line SW-13 (AID 1963989); conditions: SW-13 ACC cells viability, CellTiter-Glo, 48 h; activity (max response): stronger effect = lower value; note: nearly all actives have a fitted effect of over 65% in size;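 for activity (max response): cells grown in serum-free medium with ITS supplement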
Summary of the method: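 SW-13 cells in ITS-supplemented serum-free DMEM were plated overnight, then exposed for 48 h at 37C to compound titrations (up to 46 uM final). Viability was read by CellTiter-Glo luminescence; four-parameter logistic fits gave IC50 and efficacy.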

[13] = Cellular viability qHTS for adrenocortical cancer (ACC) cell line NCI-H295R (AID 1963990); note: nearly all actives have a fitted effect of over 60% in size
Summary of the method: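 Luminescent ATP read-out (CellTiter-Glo, 20 min RT) after 48 h drug exposure of NCI-H295R cells; a titration up to 46 uM final. Data normalized to doxorubicin (100% inhibition) and DMSO (0%); 4-parameter fit gives IC50, max response.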
Potency is the fitted concentration of half-maximal effect.

Compound	Potency [1]	Potency [2]	Potency [3]	Potency [4]	Potency [5]	Potency [6]	Potency [7]	Potency [8]	Potency [9]	Potency [10]	Potency [11]	Potency [12]	Potency [13]	activity (max response) [12] [%]
CC(C)(C)c1cc(C(C)(C)C)c(NC(=O)c2c[nH]c3ccccc3c2=O)cc1O	11.8 µM (active)	7.42 µM (active)	inactive	inactive	inactive	inactive	inactive	inactive	inactive	inactive	inactive	6310 nM (active)	7080 nM (active)	
CC(C)C[C@@H](C=O)NC(=O)[C@H](CC(C)C)NC(=O)[C@H](CC(C)C)NC(=O)OCc1ccccc1 (Cbz-Leu-Leu-Leu-aldehyde)	0.833 µM (active)	1.05 µM (active)	743 nM (active)	2090 nM (active)	1480 nM (active)	2960 nM (active)	2640 nM (active)	1180 nM (active)	662 nM (active)	332 nM (active)	743 nM (active)	794 nM (active)	1260 nM (active)	
Cc1ncc(-c2ccnc(Nc3ccc(S(C)(=O)=O)cc3)n2)n1C(C)C	1.3 µM (active) and 1.66 µM (active)	920 nM (active) and 934 nM (active)	7430 nM (active)	5900 nM (active)	7430 nM (active)	20900 nM (active)	13200 nM (active)	13200 nM (active)	3720 nM (active)	3320 nM (active)	5260 nM (active)	8910 nM (active)	7080 nM (active)	
CCOC(=O)C(C)Oc1cccc2c(=O)n(CC(=O)Nc3ccc4c(c3)OCCO4)ccc12 (stereo unspecified)	1.48 µM (active)	0.934 µM (active)	inactive	inactive	inactive	inactive	inactive	inactive	inactive	inactive	inactive		inactive	14.3
Nc1ccccc1NC(=O)c1ccc(CNc2nccc(-c3cccnc3)n2)cc1	0.291 µM (active)	0.231 µM (active)	2640 nM (active)	2350 nM (active)	2350 nM (active)	2090 nM (active)	2350 nM (active)	2090 nM (active)	743 nM (active)	833 nM (active)	662 nM (active)	3980 nM (active)	355 nM (active)	
COc1cc2c(cc1OC)CC(=O)N(CCCN(C)C[C@H]1Cc3cc(OC)c(OC)cc31)CC2	inactive	inactive	inactive	inactive	inactive	inactive	inactive	inactive	inactive	inactive	inactive		inactive	10.3
CN1CCN(Cc2ccc(NC(=O)Nc3ccc(Oc4cc(NC(=O)C5CC5)ncn4)cc3)cc2C(F)(F)F)CC1	inactive	inactive	418 nM (active)	418 nM (active)	372 nM (active)	526 nM (active)	418 nM (active)	469 nM (active)	20.9 nM (active)	11.8 nM (active)	8.3 nM (active)	316 nM (active)	1260 nM (active)	
CN1c2ccccc2C(=O)N2CCc3c([nH]c4ccccc34)C21 (stereo unspecified)	1.64 µM (active)	1.16 µM (active)	inactive	inactive	inactive	inactive	inactive	inactive	inactive	inactive	inactive	2240 nM (active)	1780 nM (active)	
COc1nc(C)cnc1NS(=O)(=O)c1cccnc1-c1ccc(-c2nnco2)cc1	inactive	inactive	inactive	inactive	inactive	inactive	inactive	inactive	inactive	inactive	inactive		inactive	3.93
Cc1c(-c2ccnn2C)cc(C(=O)NCc2ccc(S(C)(=O)=O)cn2)c(=O)n1-c1cccc(C(F)(F)F)c1	inactive	inactive	inactive	inactive	inactive	inactive	inactive	inactive	inactive	inactive	inactive		inactive	5.26
CCCCCN(CCC12CC3CC(CC(C3)C1)C2)C(=O)NCCCc1ccncc1	8.33 µM (active)	7.42 µM (active)	inactive	inactive	inactive	inactive	inactive	inactive	inactive	inactive	inactive		inactive	-15.8
COCCCOc1cc(C[C@@H](C[C@H](N)[C@@H](O)C[C@H](C(=O)NCC(C)(C)C(N)=O)C(C)C)C(C)C)ccc1OC	inactive	168 nM (active) and 5.9 µM (active)	inactive	inactive	inactive	inactive	inactive	inactive	inactive	inactive	inactive		inactive	6.05
